# Test results: PubChem BioAssay AID1159580 (chemical genetic matrix, 2015)
# The whole screen tested about 5,500 compounds, of which about 2,000 (36%) were called active. Roughly 18% stayed inconclusive and do not appear here. The list shows a part of the results. Values without a mark were called inactive. Cut-off read from the data, not from the text of the source: active = normalized growth mostly below about 0.91 (no sharp cut-off); inconclusive = no clear call, values can overlap the other calls; inactive = mostly above about 0.92.
# Test: chemical genetic growth profiling, strain panel (AID 1159580);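 note: tested at 20 µM; growth read once vehicle control cultures reached saturation at 30 °C; 1 = growth at the plate median or of vehicle wells; lower values mean less growth of the strain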
# Conditions: S. cerevisiae deletion strains, growth OD
# [1] = locus YAR019C, strain CDC15, stronger effect = lower value
# [2] = locus YBL105C, strain PKC1, stronger effect = lower value
# [3] = locus YBR135W, strain CKS1, stronger effect = lower value
# [4] = locus YBR136W, strain MEC1, stronger effect = lower value
# [5] = locus YBR160W, strain CDC28, stronger effect = lower value
# [6] = locus YDL017W, strain CDC7, stronger effect = lower value
# [7] = locus YDL028C, strain MPS1, stronger effect = lower value
# [8] = locus YDL101C, strain DUN1, stronger effect = lower value
# [9] = locus YDL108W, strain KIN28, stronger effect = lower value
# [10] = locus YDL132W, strain cdc53, stronger effect = lower value
# [11] = locus YDL214C, strain PRR2, stronger effect = lower value
# [12] = locus YDR052C, strain DBF4, stronger effect = lower value
# [13] = locus YDR054C, strain cdc34, stronger effect = lower value
# [14] = locus YDR226W, strain ADK1, stronger effect = lower value
# [15] = locus YDR477W, strain SNF1, stronger effect = lower value
# [16] = locus YER123W, strain YCK3, stronger effect = lower value
# [17] = locus YER133W, strain GLC7, stronger effect = lower value
# [18] = locus YFL009W, strain cdc4, stronger effect = lower value
# [19] = locus YFL029C, strain CAK1, stronger effect = lower value
# [20] = locus YFR003C, strain YPI1, stronger effect = lower value
# [21] = locus YFR019W, strain FAB1, stronger effect = lower value
# [22] = locus YFR028C, strain CDC14, stronger effect = lower value
# [23] = locus YGR040W, strain KSS1, stronger effect = lower value
# [24] = locus YGR052W, strain FMP48, stronger effect = lower value
# [25] = locus YGR092W, strain DBF2, stronger effect = lower value
# [26] = locus YHR030C, strain SLT2, stronger effect = lower value
# [27] = locus YHR079C, strain IRE1, stronger effect = lower value
# [28] = locus YHR082C, strain KSP1, stronger effect = lower value
# [29] = locus YHR205W, strain SCH9, stronger effect = lower value
# [30] = locus YIL147C, strain SLN1, stronger effect = lower value
# [31] = locus YJL095W, strain BCK1, stronger effect = lower value
# [32] = locus YJL128C, strain PBS2, stronger effect = lower value
# [33] = locus YJL157C, strain FAR1, stronger effect = lower value
# [34] = locus YJR016C, strain ILV3, stronger effect = lower value
# [35] = locus YJR066W, strain TOR1 (second series), stronger effect = lower value
# [36] = locus YJR066W, strain TOR1, stronger effect = lower value
# [37] = locus YKL048C, strain ELM1, stronger effect = lower value
# [38] = locus YKL067W, strain YNK1, stronger effect = lower value
# [39] = locus YKL101W, strain HSL1, stronger effect = lower value
# [40] = locus YKL193C, strain SDS22, stronger effect = lower value
# [41] = locus YKL203C, strain TOR2, stronger effect = lower value
# [42] = locus YLR113W, strain HOG1, stronger effect = lower value
# [43] = locus YLR133W, strain CKI1, stronger effect = lower value
# [44] = locus YLR403W, strain SFP1, stronger effect = lower value
# [45] = locus YML070W, strain DAK1, stronger effect = lower value
# [46] = locus YMR001C, strain CDC5, stronger effect = lower value
# [47] = locus YMR205C, strain PFK2 (second series), stronger effect = lower value
# [48] = locus YMR277W, strain FCP1, stronger effect = lower value
# [49] = locus YNL006W, strain LST8, stronger effect = lower value
# [50] = locus YNL020C, strain ARK1, stronger effect = lower value
# [51] = locus YNL161W, strain CBK1, stronger effect = lower value
# [52] = locus YNL183C, strain NPR1, stronger effect = lower value
# [53] = locus YNL207W, strain RIO2, stronger effect = lower value
# [54] = locus YNL222W, strain SSU72, stronger effect = lower value
# [55] = locus YNL307C, strain MCK1 (second series), stronger effect = lower value
# [56] = locus YOL078W, strain AVO1, stronger effect = lower value
# [57] = locus YOL136C, strain PFK27, stronger effect = lower value
# [58] = locus YOR061W, strain CKA2, stronger effect = lower value
# [59] = locus YOR119C, strain RIO1, stronger effect = lower value
# [60] = locus YOR231W, strain MKK1, stronger effect = lower value
# [61] = locus YOR329C, strain SCD5, stronger effect = lower value
# [62] = locus YPL031C, strain PHO85, stronger effect = lower value
# [63] = locus YPL153C, strain RAD53, stronger effect = lower value
# [64] = locus YPL204W, strain HRR25, stronger effect = lower value
# [65] = locus YPL209C, strain IPL1, stronger effect = lower value
# [66] = locus YPL256C, strain CLN2, stronger effect = lower value
# [67] = locus YPR025C, strain CCL1, stronger effect = lower value
# [68] = locus YPR106W, strain ISR1, stronger effect = lower value
# [69] = locus YPR111W, strain DBF20, stronger effect = lower value
# [70] = strain NNK1, stronger effect = lower value
# [71] = strain TSCII, stronger effect = lower value
smiles,measurement,setting,value
COc1ccc(-c2cn3cc(C)ccc3n2)cc1,normalized growth,[1],0.98
same,normalized growth,[2],0.975
same,normalized growth,[3],0.97
same,normalized growth,[4],0.978
same,normalized growth,[5],0.971
same,normalized growth,[6],0.987
same,normalized growth,[7],0.986
same,normalized growth,[8],0.984
same,normalized growth,[9],0.983
same,normalized growth,[10],0.977
same,normalized growth,[11],0.97
same,normalized growth,[12],0.985
same,normalized growth,[13],0.973
same,normalized growth,[14],0.982
same,normalized growth,[15],0.975
same,normalized growth,[16],0.953
same,normalized growth,[17],0.981
same,normalized growth,[18],0.98
same,normalized growth,[19],0.973
same,normalized growth,[20],0.98
same,normalized growth,[21],0.981
same,normalized growth,[22],0.975
same,normalized growth,[23],0.966
same,normalized growth,[24],1.07
same,normalized growth,[25],0.937
same,normalized growth,[26],1.01
same,normalized growth,[27],1.02
same,normalized growth,[28],1.04
same,normalized growth,[29],0.963
same,normalized growth,[30],0.983
same,normalized growth,[31],1.02
same,normalized growth,[32],0.943
same,normalized growth,[33],0.968
same,normalized growth,[34],0.979
same,normalized growth,[35],0.995
same,normalized growth,[36],1.06
same,normalized growth,[37],0.957
same,normalized growth,[38],0.976
same,normalized growth,[39],0.961
same,normalized growth,[40],0.978
same,normalized growth,[41],1.05
same,normalized growth,[42],0.923
same,normalized growth,[43],0.956
same,normalized growth,[44],0.96
same,normalized growth,[45],0.956
same,normalized growth,[46],0.977
same,normalized growth,[47],0.973
same,normalized growth,[48],0.979
same,normalized growth,[49],0.995
same,normalized growth,[50],0.963
same,normalized growth,[51],0.971
same,normalized growth,[52],1.02
same,normalized growth,[53],0.977
same,normalized growth,[54],0.975
same,normalized growth,[55],0.953
same,normalized growth,[56],0.978
same,normalized growth,[57],0.969
same,normalized growth,[58],0.973
same,normalized growth,[59],1.03
same,normalized growth,[60],0.959
same,normalized growth,[61],0.982
same,normalized growth,[62],0.979
same,normalized growth,[63],0.986
same,normalized growth,[64],0.992
same,normalized growth,[65],0.962
same,normalized growth,[66],0.96
same,normalized growth,[67],0.978
same,normalized growth,[68],0.971
same,normalized growth,[69],0.954
same,normalized growth,[70],0.978
same,normalized growth,[71],0.972
Clc1ccccc1-c1csc(-c2cccnc2)n1,normalized growth,[1],0.893
same,normalized growth,[2],0.934
same,normalized growth,[3],0.924
same,normalized growth,[4],0.929
same,normalized growth,[5],0.923
same,normalized growth,[6],0.928
same,normalized growth,[7],0.923
same,normalized growth,[8],0.913 (active)
same,normalized growth,[9],0.924
same,normalized growth,[10],0.932
same,normalized growth,[11],0.822
same,normalized growth,[12],0.917
same,normalized growth,[13],0.848 (active)
same,normalized growth,[14],0.931
same,normalized growth,[15],0.649 (active)
same,normalized growth,[16],0.673
same,normalized growth,[17],0.565 (active)
same,normalized growth,[18],0.932
same,normalized growth,[19],0.889
same,normalized growth,[20],0.93
same,normalized growth,[21],0.783
same,normalized growth,[22],0.939
same,normalized growth,[23],0.647 (active)
same,normalized growth,[24],0.769
same,normalized growth,[25],0.541
same,normalized growth,[26],0.591 (active)
same,normalized growth,[27],0.636
same,normalized growth,[28],0.894
same,normalized growth,[29],0.758
same,normalized growth,[30],0.922
same,normalized growth,[31],0.247 (active)
same,normalized growth,[32],0.926
same,normalized growth,[33],0.773
same,normalized growth,[34],0.902
same,normalized growth,[35],0.686
same,normalized growth,[36],0.67
same,normalized growth,[37],0.968
same,normalized growth,[38],0.866
same,normalized growth,[39],0.9
same,normalized growth,[40],0.88 (active)
same,normalized growth,[41],0.572 (active)
same,normalized growth,[42],0.694 (active)
same,normalized growth,[43],0.842
same,normalized growth,[44],0.662
same,normalized growth,[45],0.787
same,normalized growth,[46],0.913
same,normalized growth,[47],0.864
same,normalized growth,[48],0.869 (active)
same,normalized growth,[49],0.913
same,normalized growth,[50],0.838
same,normalized growth,[51],0.919
same,normalized growth,[52],0.829
same,normalized growth,[53],0.86 (active)
same,normalized growth,[54],0.916
same,normalized growth,[55],0.82
same,normalized growth,[56],0.89
same,normalized growth,[57],0.819
same,normalized growth,[58],0.896
same,normalized growth,[59],0.609 (active)
same,normalized growth,[60],0.756
same,normalized growth,[61],0.902 (active)
same,normalized growth,[62],0.566 (active)
same,normalized growth,[63],0.563 (active)
same,normalized growth,[64],0.553 (active)
same,normalized growth,[65],0.909
same,normalized growth,[66],0.774 (active)
same,normalized growth,[67],0.915
same,normalized growth,[68],0.932
same,normalized growth,[69],0.938
same,normalized growth,[70],0.932
same,normalized growth,[71],0.874 (active)
